Structures are written as SMILES. In all, about 4,800 compounds went through this assay and about 420 (8.8%) showed an effect of 50% or more. The full list was thinned out, with strong results kept by preference.

The assay has as its system Plasmodium falciparum. In words: Confirmatory screen in NF54 nanoGlo assay, in single point, at 2uM, 72h. To be noted: timepoint 72 hour. The class given is functional, Erythrocyte.
One may read the % Inhibition as the change of the read-out against control, counted positive when it falls. In the case of `Cc1nn(-c2nc3ccccc3[nH]2)c(O)c1Cc1ccccc1`, the “% Inhibition” value was found to be 2%. As for `Clc1ccccc1COc1ccc(CNC2CCCCC2)cc1`, the figure is -2%; as for `COc1ccc(N(C(=O)c2ccccc2)C2CC(C)N(C(=O)c3ccccc3)c3cc(OC)c(OC)cc32)cc1OC` (stereo not given), -1%. With `COc1cc(CNCCN2CCOCC2)ccc1OCc1cccc(C)c1`, the “% Inhibition” value is -2%. The figure for `CC(C(=O)Nc1cc(F)ccc1F)N1CCCC(c2nncn2C(C)C)C1` (stereo not given) is -3%; for `COc1ccc(-n2nc(C(=O)N3CCN(c4ccccc4)CC3)c(=O)cc2OC)cc1` it is -5%; for `Cc1cnccc1NCCNC1CCN(c2ccc(Cl)cc2)CC1` it is 99%.

On to `CC(C)(C)c1cc([C@H](c2ccc(Cl)cc2)N2CCCCC2)cc(C(C)(C)C)c1O`, for which the “% Inhibition” value is 2%. The figure for `Cc1cc(C(=O)NCC[C@H](C)n2nc(C)cc2C)c2c(-c3ccc(F)cc3)noc2n1` is -9%; for `O=C(NCc1ccncc1)c1cc(C(=O)C2CCCCC2)c[nH]1` it is -7%; for `CCCn1c(C)ccc(-c2noc(CCCC(=O)N3CCOCC3)n2)c1=O` it is -3%. With `O=C1NCCCOc2cccc(c2)[C@H]2c3ccc(cc3CCN2C(=O)CCN2CCOCC2)Oc2ccc(O)c1c2`, the “% Inhibition” value is reported as 59%. As for `CC(C)(C)c1ccc(C(=O)N[C@H]2CCCC[C@@H]2NC(=O)c2ccc(C(C)(C)C)cc2)cc1`, the figure is -5%. The figure for `Cc1cccc(C)c1OCC(=O)Nc1ccc(-c2nc3cc4ccccc4cc3[nH]2)cc1` is 10%; for `CN1CC[C@H](CN(C)Cc2ccc3cc(O)ccc3c2)C1` it is 9%; for `Cc1cccc(CC(=O)N[C@@H](C)CCC(=O)O)c1` it is 4%. As for `Cc1ccc(-c2c[n+](-c3ccc(OC(F)F)cc3)c3n2CCCCC3)cc1`, the figure is 67%; as for `O=C(NCC1CCCCC1)c1cn[nH]c1-c1ccccc1`, -4%; as for `O=C(NCC1CCOCC1)c1ccc2n[nH]c(=O)n2c1`, -1%. For `CC(NCCn1cccn1)C(=O)N1c2ccccc2CC1C` (stereo not given), the “% Inhibition” value is -10%. The figure for `O=C(C[C@H]1CCC(=O)N(CC2CC2)CC1)Nc1ccccc1F` is 4%; for `O=C1NC(=O)[C@]2(CCOc3ccc(F)cc32)N1` it is -3%.

In the case of `O=c1[nH]c(=O)n(S(=O)(=O)c2ccccc2)cc1F`, the “% Inhibition” value worked out at 92%. The figure for `CC[C@H](C)[C@H](NC(=O)c1ccc(Br)c(F)c1)C(=O)O` is -8%; for `CCN(c1ccc(C(=O)N(C)C2(C#N)CCC2)cc1)C(C)C` it is -3%; for `COc1cc(C(c2c(C)n(C)n(-c3ccccc3)c2=O)c2c(C)n(C)n(-c3ccccc3)c2=O)c(Br)c(Br)c1OCc1ccccc1` it is 7%. Take `Cc1ccc(S(=O)(=O)c2c(NS(=O)(=O)c3ccccc3)n(CCc3ccccc3)c3nc4ccccc4nc23)cc1`: the “% Inhibition” value was 100%. As for `CC(C)OC(=O)N1C(=O)c2ccccc2NC1(C(F)(F)F)C(F)(F)F`, the figure is -22%. In the case of `CCOC(=O)n1c(=O)[nH]c2ccc(Br)cc21`, the “% Inhibition” value was -10%.

With `COc1ccc(NC(=O)c2cc(C3CC3)nc3onc(C4CC4)c23)cc1Cl`, the “% Inhibition” value is on record as -3%. `O=C(Nc1nncs1)NC(C1CC1)C1CC1`: the “% Inhibition” value is given as 0%. As for `O=c1cc2c(nn1Cc1ccccc1Cl)-c1ccccc1CC2`, the figure is -8%; as for `N=C(Cc1ccccc1)NOC(=O)c1cccc2ccccc12`, -11%; as for `C[C@@]12CCCCN1CCCc1c2[nH]c2ccccc12`, -15%. As for `CC(C)(C)c1ccc(-c2ccc(C(=O)NCC3(O)CCOCC3)o2)cc1`, the figure is 0%; as for `O=C(CNC(=O)c1ccc(C(F)(F)F)cc1)Nc1cnc2c(c1)COCC2`, -1%; as for `Cc1cnc(C2CCC2)n1CCNS(=O)(=O)c1ccccc1`, -4%. As for `Cc1cc2ncn([C@@H](C)c3nc(-c4cnccn4)cs3)c2cc1C`, the figure is 0%. In the case of `O[C@@]1(CN2CCC(COc3ccc4c(c3)CCC4)CC2)CCCNC1`, the “% Inhibition” value is 52%.

As for `Cc1cccc(C(=O)Nc2nc3cc4sc(NC(=O)c5cccc(C)c5)nc4cc3s2)c1`, the “% Inhibition” value is 7%.

As for `COc1nc2ncnc(OC)c2nc1C#N`, the “% Inhibition” value was 3%. `COc1ccc(CCNC(=O)CCCC(=O)Nc2cccnc2)cc1OC`: the “% Inhibition” value worked out at 3%. As for `O=c1[nH]c2nc(N3CCC(N4CCCCC4)CC3)ncc2c(=O)n1-c1ccc2c(c1)OCO2`, the figure is -9%. `O=C(NC1CCN(Cc2ccccc2)CC1)c1cnn2c(-c3ccc4c(c3)OCO4)ccnc12`: the “% Inhibition” value is 3%.

On to `CC(C)(C)NC(=O)N[C@H]1COc2c1ccc(Cl)c2Cl`, for which the “% Inhibition” value is -3%. As for `CS(=O)(=O)Nc1nc2c(s1)CN(C(=O)c1ccc3c(c1)CCC=C3)CC2`, the figure is 0%; as for `CC[n+]1c(C)sc2cc(-c3ccccc3)sc21`, -15%. The figure for `CC(C)CS(=O)(=O)Nc1ccccc1C(N)=O` is -5%. The figure for `CN(CC(=O)Nc1ncccn1)S(=O)(=O)c1ccc2c(c1)OCCCO2` is -7%; for `O=C(NCc1cccc(C(F)(F)F)c1)c1csc(C(=O)NC2CCCC2)n1` it is -14%; for `CC1(C)CN(C(=O)CN2CCOCC2=O)C2CCCC21` (stereo not given) it is -16%.

Take `Cc1ccc(S(=O)(=O)Nc2c(S(=O)(=O)c3ccc(C)cc3)c3nc4ccccc4nc3n2CCC(C)C)cc1`: the “% Inhibition” value is 98%.

Consider `CCOC(=O)c1ncn(C2CCCCC2)c1N`, for which the “% Inhibition” value amounted to 1%. On to `c1ccc(-c2c[nH]c([C@H]3CCCN(c4ncnc5[nH]ncc45)C3)n2)cc1`, for which the “% Inhibition” value was found to be -4%. For `CCC(CC)c1ccc([C@H]2N(C(=O)c3ccc(C)cc3)CCN2S(=O)(=O)c2ccccc2)cc1`, the “% Inhibition” value was -2%. The figure for `COc1cc(CNCCN2CCOCC2)ccc1OCc1ccc(C)cc1` is -1%; for `Cc1cc(C)n(NC(=O)CCn2nc(C(F)(F)F)c(Br)c2C2CC2)c(=O)c1` it is 3%; for `COc1ccc(-c2cc3nc(C)cc(N4CCN(C/C=C/c5ccccc5)CC4)n3n2)cc1OC` it is 42%.

On to `O=S(=O)(c1ccc(F)c(Cl)c1)N1CC[C@H](Oc2ccncc2Cl)C1`, for which the “% Inhibition” value was found to be 75%. As for `CC(=O)Nc1cc(NC(=O)c2cccc[n+]2[O-])c(F)cc1F`, the figure is -2%; as for `O=C(Nc1cc(NC(=O)c2ccc(F)cc2)cc(Oc2cccnc2)c1)c1ccc(F)cc1`, -1%; as for `Cc1ccc(CN(C)C2CCCCC2)o1`, -18%. The figure for `Cc1cc(C#N)cc(C)c1Oc1nc(Nc2ccc(C#N)cc2Br)nc(N)c1Br` is -9%; for `Cn1cc(N)c(Oc2ccc3c(c2)OCO3)n1` it is 0%.

`N/C(CC(=O)Nc1cccc(Cl)c1)=N/O`: the “% Inhibition” value is listed as -4%. As to `COC(=O)C1(CNC(=O)C2CCC2)CCCCC1`, the “% Inhibition” value was 1%. As for `O=C(N[C@H]1CCCc2occc21)c1ccco1`, the “% Inhibition” value is listed as 0%.

As to `C#CCN(C(=O)c1cnn(CC(C)C)c1C(F)F)c1nccs1`, the “% Inhibition” value is given as -1%. Regarding `O=S(=O)(Nc1cccc(-c2nnc3n2CCC3)c1)c1ccc2c(c1)OCCCO2`, the “% Inhibition” value is -12%. Turning to `Cc1nn(C)c(C)c1S(=O)(=O)N1CC[C@]2(CCN(c3cccnc3)C2)C1`, the “% Inhibition” value is 1%.

For the molecule `COC(=O)Nc1nc(-c2ccccc2)c(-c2nc3ccccc3c(=O)n2-c2ccc(OC)cc2)s1`, the “% Inhibition” value is 5%. The figure for `O=C(Nc1nncs1)c1cccc(C(=O)Nc2nncs2)n1` is 68%. As for `CCc1cc(C(=O)N[C@@H](C)c2ccccc2)c2c(C3CC3)nn(Cc3ccccc3)c2n1`, the figure is -6%; as for `O=C(O)c1nccc(C(F)(F)F)c1Cl`, -19%; as for `O=C(Nc1ccc(N2CCn3c(nc4cc(Cl)ccc43)C2)cc1)c1ccc(F)cc1`, -6%. For the molecule `Cc1ccc(-c2csc(NC(=O)c3cccc(C(=O)Nc4nc(-c5ccc(C)cc5C)cs4)n3)n2)c(C)c1`, the “% Inhibition” value is reported as -1%. For the molecule `COCCN(CC1CN(Cc2ccccn2)CC1c1cccc(F)c1)C(=O)COC` (stereo not given), the “% Inhibition” value is -3%.

With `CC1(C)C2CCC13CS(=O)(=O)N=C3C2` (stereo not given), the “% Inhibition” value is listed as 3%. Take `Cn1ccnc1[C@@H]1CCCN1S(=O)(=O)c1c2c(nn1C)CCCC2`: the “% Inhibition” value was 4%. The figure for `O=C(Cc1ccc(N(Cc2cccc(F)c2)C(=O)C2CCCC2)cc1)NCCN1CCCC1` is 21%. Regarding `COc1cccc(-c2nc(C)c(C(=O)Nc3nc(C(C)C)n[nH]3)s2)c1`, the “% Inhibition” value came to 74%. Consider `COCCc1cc(NC(=O)Nc2sc(-c3ccccc3)nc2C)n(C)n1`, for which the “% Inhibition” value was 14%. As for `CCCCC12CN(S(=O)(=O)c3ccccc3)CC(C)(CN(S(=O)(=O)c3ccccc3)C1)C2=O`, the figure is -5%. As to `Cc1cc(C(=O)Nc2cc(Br)c(=O)n(C)c2)no1`, the “% Inhibition” value is listed as -14%. Turning to `Cc1ccc(S(=O)(=O)N2CCC(c3csc(N)n3)CC2)cc1`, the “% Inhibition” value is -9%. The figure for `Cc1nc(-c2ccc(C(F)(F)F)cc2)nc(N2CCN(C(=O)c3cc(C(F)(F)F)cc(C(F)(F)F)c3)CC2)c1C(C)C` is -2%; for `O=C(O)Cc1ccc(OCc2nc(-c3ccsc3)no2)cc1` it is -2%. As for `c1cn(CCCOc2ccc3c(c2)OCO3)nn1`, the figure is 3%. Turning to `C[C@H](O)CNCc1ccc(Cl)cc1Cl`, the “% Inhibition” value was -8%. Regarding `NC(=NCc1cccc2cccnc12)N1CCN(c2nccs2)CC1`, the “% Inhibition” value came out at 57%.

`O=C1CCc2[nH]c(=O)n(C3CCCCC3)c(=O)c21`: the “% Inhibition” value is 4%. As for `Cc1c(-c2nn(-c3nc(C4CC4)cc(C(F)(F)F)n3)c(-c3cnn(C)c3C)c2Cl)cnn1C`, the figure is 69%; as for `COc1ccccc1C1c2[nH]c3ccccc3c2C[C@H]2C(=O)N(CC(O)c3ccccc3)CC(=O)N12` (stereo not given in full), 33%. For `CCn1cc(-c2nc(-c3ccccc3C)no2)c(=O)c2cc(F)c(N3CCCCC3)cc21`, the “% Inhibition” value was determined as 47%. The figure for `COc1ccc(CCc2nc(NC(=O)c3nc(C)sc3C)n[nH]2)cc1OC` is 65%; for `Oc1cc(-c2ccc3ccccc3c2)[nH]n1` it is -11%; for `CCOC[C@@H](O)CN(Cc1c(C)nn(-c2ccccc2)c1Oc1cccc(C)c1)C1CC1` it is 10%. As for `CNc1nc(C)cc(C(=O)Nc2ccc(Cl)cc2NC(C)=O)n1`, the figure is 2%. With `C[C@H](Oc1ccccc1)C(=O)N1CCC(c2nc(-c3ccc4c(c3)OCO4)no2)CC1`, the “% Inhibition” value is recorded as 6%.

Turning to `CN1CCN(CCc2nc(-c3ccc4cc[nH]c4c3)no2)CC1`, the “% Inhibition” value is on record as -4%.

The values are drawn from ChEMBL document CHEMBL4888484, “Replenishing the malaria drug discovery pipeline: Screening and hit evaluation of the MMV Hit Generation Library 1 (HGL1) against asexual blood stage Plasmodium falciparum ,using a nano luciferase reporter read-out” (2022).
